Hit rate of the full screen: of about 360,000 compounds, about 16,000 (4.4%) were called active. Where a call stands in place of a potency, no number is given. Inconclusive results (about 9%) are left out. Calls come from the whole dose curve; as a rule, active = well fitted inhibition curve with a large enough effect; inconclusive = small, poorly fitted or top-dose-only effect; inactive = no such curve, though single readings can be large or run the other way. This excerpt belongs to a sample that is enriched for actives.
target: Bromodomain adjacent to zinc finger domain protein 2B (Homo sapiens) (UniProt Q9UIF8); test: qHTS Assay for Inhibitors of BAZ2B; settings: AlphaScreen BAZ2B-H3K14Ac peptide displacement; series mostly up to 114 µM; note: nearly all actives have a fitted effect of over 60% in size
Outline: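 Inhibition is scored as reduced AlphaScreen emission. The BAZ2B/b-H3(5-23)K14Ac complex (50 nM each) in PBS pH 7.4, 0.01% Tween-20 meets compound (up to 110 uM) for 30 min at RT before bead addition.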
Potency is the fitted concentration of half-maximal effect.

Bromodomain adjacent to zinc finger domain protein 2B (Homo sapiens), sequence (Q9UIF8 whole entry, looked up, the tested form may be a part): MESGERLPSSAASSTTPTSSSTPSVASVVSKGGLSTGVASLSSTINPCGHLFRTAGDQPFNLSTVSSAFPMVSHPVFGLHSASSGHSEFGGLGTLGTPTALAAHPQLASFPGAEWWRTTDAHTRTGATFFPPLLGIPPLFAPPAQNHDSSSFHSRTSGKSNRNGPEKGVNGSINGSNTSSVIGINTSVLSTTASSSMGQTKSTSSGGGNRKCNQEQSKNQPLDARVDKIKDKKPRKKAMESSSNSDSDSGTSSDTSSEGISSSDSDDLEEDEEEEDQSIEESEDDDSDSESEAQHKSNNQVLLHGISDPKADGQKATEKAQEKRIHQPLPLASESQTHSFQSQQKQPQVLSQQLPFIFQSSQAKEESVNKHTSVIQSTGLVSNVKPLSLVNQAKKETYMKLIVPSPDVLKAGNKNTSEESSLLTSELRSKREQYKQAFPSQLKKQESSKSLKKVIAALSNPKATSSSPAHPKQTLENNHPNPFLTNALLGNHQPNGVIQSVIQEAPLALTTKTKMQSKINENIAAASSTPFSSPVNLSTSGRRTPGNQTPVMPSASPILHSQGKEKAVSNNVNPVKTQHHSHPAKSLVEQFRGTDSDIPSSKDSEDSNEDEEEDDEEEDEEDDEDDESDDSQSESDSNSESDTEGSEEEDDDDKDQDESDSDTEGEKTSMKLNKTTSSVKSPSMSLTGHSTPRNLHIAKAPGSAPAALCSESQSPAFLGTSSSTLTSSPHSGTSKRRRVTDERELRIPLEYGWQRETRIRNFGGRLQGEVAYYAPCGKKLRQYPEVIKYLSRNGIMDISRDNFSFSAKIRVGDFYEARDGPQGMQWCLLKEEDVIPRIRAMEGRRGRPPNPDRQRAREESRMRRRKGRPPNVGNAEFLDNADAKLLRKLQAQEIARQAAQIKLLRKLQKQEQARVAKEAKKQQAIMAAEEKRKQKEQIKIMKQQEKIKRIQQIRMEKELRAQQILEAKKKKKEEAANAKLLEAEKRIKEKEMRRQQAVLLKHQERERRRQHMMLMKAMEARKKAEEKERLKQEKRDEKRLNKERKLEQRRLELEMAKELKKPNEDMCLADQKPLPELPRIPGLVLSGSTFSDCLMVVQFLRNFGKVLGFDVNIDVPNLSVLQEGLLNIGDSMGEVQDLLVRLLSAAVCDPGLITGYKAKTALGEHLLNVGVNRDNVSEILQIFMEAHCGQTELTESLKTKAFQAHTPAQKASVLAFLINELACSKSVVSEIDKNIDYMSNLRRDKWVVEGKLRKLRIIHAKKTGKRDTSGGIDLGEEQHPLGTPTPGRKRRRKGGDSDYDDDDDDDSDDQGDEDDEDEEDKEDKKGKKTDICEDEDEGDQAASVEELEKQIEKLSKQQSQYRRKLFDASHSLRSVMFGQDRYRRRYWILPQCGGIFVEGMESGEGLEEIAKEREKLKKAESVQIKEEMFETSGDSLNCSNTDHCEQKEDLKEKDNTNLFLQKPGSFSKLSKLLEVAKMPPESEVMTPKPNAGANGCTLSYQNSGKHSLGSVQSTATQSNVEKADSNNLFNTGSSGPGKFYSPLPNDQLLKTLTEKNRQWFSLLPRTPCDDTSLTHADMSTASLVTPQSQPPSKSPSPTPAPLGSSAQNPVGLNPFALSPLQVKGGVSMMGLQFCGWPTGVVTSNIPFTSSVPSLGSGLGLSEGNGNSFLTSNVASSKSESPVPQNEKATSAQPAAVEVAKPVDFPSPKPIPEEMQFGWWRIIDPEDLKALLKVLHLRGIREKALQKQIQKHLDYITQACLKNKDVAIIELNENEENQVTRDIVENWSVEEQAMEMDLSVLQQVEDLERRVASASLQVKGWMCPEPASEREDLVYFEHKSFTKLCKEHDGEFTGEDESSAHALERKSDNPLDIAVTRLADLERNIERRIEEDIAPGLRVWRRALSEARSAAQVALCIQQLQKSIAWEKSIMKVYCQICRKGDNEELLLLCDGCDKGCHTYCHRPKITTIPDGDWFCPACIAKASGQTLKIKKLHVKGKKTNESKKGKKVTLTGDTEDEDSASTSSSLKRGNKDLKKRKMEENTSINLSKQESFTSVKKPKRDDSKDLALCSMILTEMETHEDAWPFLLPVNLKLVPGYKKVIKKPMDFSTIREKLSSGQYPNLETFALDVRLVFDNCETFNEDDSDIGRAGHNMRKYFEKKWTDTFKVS

| Structure (SMILES) | Potency |
| --- | --- |
| Cc1cn(C)c(CC(=O)NCc2ccc(Cl)cc2)c1C(=O)O | inactive |
| CCc1ccc(CN(Cc2ccco2)C(=O)COc2ccc(Cl)c(C)c2)cc1 | inactive |
| CCOc1ccc(OCC)c(NC(=O)c2cc(C)nc3c2c(C)nn3-c2cccc(Cl)c2C)c1 | inactive |
| COc1ccc(CNc2nc(-c3ccc(Cl)cc3)nn2C(=O)c2ccccc2)cc1 | inactive |
| CC(C)C(c1nnnn1C(C)(C)C)N1CCN(Cc2cccnc2)CC1 (configuration not stated) | 56.2 µM (active) |
| Cc1cc(Br)ccc1NC(=S)NC1CCCC1 | inactive |
| Cc1ccc2oc(=O)c3cnn(CC(=O)N4CCN(c5cccc(Cl)c5)CC4)c3c2c1 | inactive |
| COCCNCCOCCOc1cccc(OC)c1 | inactive |
| Cc1ccc(OCC(=O)Nc2ccc(N3CCN(C(=O)c4ccco4)CC3)cc2)c(C)c1 | 31.6 µM (active) |
| Cc1ccn2c(=O)nc(SCC(=O)NCc3ccc4c(c3)OCO4)nc2c1 | 56.2 µM (active) |
| O=S(=O)(NCCc1nnc2ccc(SCc3ccc(Cl)cc3Cl)nn12)c1ccccc1 | inactive |
| Cc1ccc(SCC(=O)Nc2ccc3oc(-c4ccccc4C)nc3c2)cc1 | inactive |
| Cc1ccnc(-n2sc3ccccc3c2=O)n1 | 25.1 µM (active) |
| CCC(C(=O)Nc1cc(OC)ccc1OC)n1c(=O)c(C(F)(F)F)nc2ccccc21 (configuration not stated) | inactive |
| COc1ccc(CCNCc2c(C(=O)O)c(C)n(Cc3cccc(C)c3)c2C)cc1OC | inactive |
| Cc1c(NC(=O)C(C)(C)C)cccc1-c1nc2ccccc2s1 | inactive |
| CCn1c2ccccc2c2nnc(SCC(=O)O)nc21 | inactive |
| COc1ccc(CNC(=O)CSc2n[nH]c(-c3ccc(F)cc3)n2)cc1 | inactive |
| Cc1ccccc1CSc1nnc(-c2cccnc2)n1N | inactive |
| CC[C@@H](C)[C@@H](C(=O)N1CCN(C(=O)OC(C)(C)C)CC1)n1cc(CCC(=O)O)nn1 | inactive |
| O=C(COc1ccc(Cl)cc1)Nc1ccc2c(c1)OCO2 | inactive |
| COc1cc(Cl)c(NC(=O)CC(C)S(=O)(=O)c2cc3c(cc2C)NC(=O)CO3)c(OC)c1 (configuration not stated) | inactive |
| Cc1cccc(CSc2nc3ccncc3n2Cc2ccc(C(=O)O)cc2)c1 | inactive |
| CCOC(=O)c1cccc(NS(=O)(=O)c2cc(-c3cnc(C)o3)ccc2OC)c1 | inactive |
| Oc1ccccc1CN1CCN(C(c2ccccc2)c2ccccc2)CC1 | 50.1 µM (active) |
| Cc1ccc(OCc2n[nH]c(=S)n2-c2ccccc2)cc1 | inactive |
| COC(=O)c1ccc(NC(=O)CCc2c(C)nn(-c3ccc(N4CCCC4)nn3)c2C)cc1 | inactive |
